Results filed as inconclusive are left out. Activity calls are given as the source filed them. Unless noted, calls follow the shape of the full dose curve.
What was measured:
[1] = Nuclear factor erythroid 2-related factor 2/antioxidant responsive element (Nrf2/ARE) small molecule agonists: qHTS cell viability counter screen in human keratinocytes (AID 1919968; active = well fitted curve in the direction sought with a large enough effect in the repeat runs; an effect the other way counts as inactive or inconclusive; also: nearly all actives have a fitted effect of over 55% in size; also: potency is read from the fitted curve at half-maximal effect)
In short: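 After a 5 h attachment period, ARE-reporter keratinocytes were dosed with compounds in DMSO and then cultured 23 h at 37 C. Cell viability came from CellTiter-Fluor signal read after a further 1 h.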

[2] = Nuclear factor erythroid 2-related factor 2/antioxidant responsive element (Nrf2/ARE) small molecule agonists: luciferase reporter gene qHTS assay in human keratinocytes (AID 1919969); also: nearly all actives have a fitted effect of over 35% in size
[3] = biological target: Gonadotropin-releasing hormone receptor (Homo sapiens) (UniProt P30968); assay: Human gonadotropin-releasing hormone receptor (GnRHR) small molecule agonists, calcium flux assay in GnRHR-HEK293 cells (AID 1920063); also: nearly all actives have a fitted effect of over 35% in size
Gonadotropin-releasing hormone receptor (Homo sapiens), sequence (P30968 whole entry, looked up): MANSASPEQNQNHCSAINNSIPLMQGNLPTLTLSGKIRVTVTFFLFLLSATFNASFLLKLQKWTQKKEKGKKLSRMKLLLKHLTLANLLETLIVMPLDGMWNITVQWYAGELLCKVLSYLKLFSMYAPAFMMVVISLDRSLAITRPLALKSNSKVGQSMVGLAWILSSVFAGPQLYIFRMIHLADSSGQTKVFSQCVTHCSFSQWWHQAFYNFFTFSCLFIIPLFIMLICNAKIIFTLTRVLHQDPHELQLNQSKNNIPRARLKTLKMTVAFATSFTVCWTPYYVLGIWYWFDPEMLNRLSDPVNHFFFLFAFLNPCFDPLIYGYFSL
In short: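 We seeded human GnRHR-expressing HEK293 cells for 18 hours, loaded them with calcium dye for an hour at 37 C, added test compounds, and recorded fluorescence intensity kinetically for three minutes.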

[4] = biological target: KiSS-1 receptor (Homo sapiens) (UniProt Q969F8); assay: Human kisspeptin (KISS1R) small molecule agonists, calcium flux assay in KISS1R-HEK293 cells (AID 1920064; active = well fitted curve in the direction sought with a large enough effect in the repeat runs; an effect the other way counts as inactive or inconclusive)
KiSS-1 receptor (Homo sapiens), sequence (Q969F8 whole entry, looked up): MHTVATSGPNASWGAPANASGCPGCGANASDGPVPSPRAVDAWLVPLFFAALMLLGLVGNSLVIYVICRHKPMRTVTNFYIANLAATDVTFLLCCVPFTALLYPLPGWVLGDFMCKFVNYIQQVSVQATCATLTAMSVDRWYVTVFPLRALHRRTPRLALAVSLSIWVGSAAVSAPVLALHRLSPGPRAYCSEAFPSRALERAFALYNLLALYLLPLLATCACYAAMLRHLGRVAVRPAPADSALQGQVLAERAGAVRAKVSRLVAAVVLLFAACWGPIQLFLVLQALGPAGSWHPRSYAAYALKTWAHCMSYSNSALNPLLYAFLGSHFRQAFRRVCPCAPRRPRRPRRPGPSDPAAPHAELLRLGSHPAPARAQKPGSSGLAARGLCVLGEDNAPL
In short: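 Kinetic calcium assay, 1 s sampling over 3 min at Ex/Em 480/540, in HEK293 cells engineered with human KISS1R; compounds delivered in DMSO after 1 h dye loading.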

[5] = p53 small molecule agonists, cell-based qHTS assay with human liver microsomes (AID 1963577);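 also: p53 response element beta-lactamase reporter cells with liver microsomes plus NADPH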
In short: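 Steps: plate p53RE-bla cells, incubate 5 h at 37 C; add compound in DMSO; add microsomes (0.5 mg/mL final) and NADPH (0.5 mg/mL final); incubate 16 h at 37 C; add LiveBLAzer, 2 h RT; read fluorescence.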

[6] = p53 small molecule agonists, cell-based qHTS assay with rat liver microsomes (AID 1963578)
In short: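 Metabolic activation is supplied by rat liver microsomes with NADPH (each 0.5 mg/mL final). p53RE-bla cells incubate with compound 16 h at 37 C; reporter activity is measured by LiveBLAzer fluorescence.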

[7] = p53 small molecule agonists, cell-based qHTS assay with human liver microsomes: qHTS cell viability counter screen (AID 1963579); also: nearly all actives have a fitted effect of over 45% in size
In short: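 After the 460/530 nm beta-lactamase read, CellTiter-Glo was added to the same wells and luminescence measured after 30 min at room temperature, giving viability of p53RE-bla cells treated 16 h with compounds plus microsomes and NADPH.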

[8] = p53 small molecule agonists, cell-based qHTS assay with rat liver microsomes: qHTS cell viability counter screen (AID 1963580); also: nearly all actives have a fitted effect of over 45% in size
In short: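 p53RE-bla HCT-116 cells (4,000/well) rested 5 h at 37 C, then given Tox21 compounds in DMSO with rat liver microsomes (0.5 mg/mL final) plus NADPH (0.5 mg/mL final) for 16 h at 37 C. Viability read by CellTiter-Glo luminescence after 30 min at room temperature.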

[9] = p53 small molecule agonists, cell-based qHTS assay: qHTS cell viability counter screen (AID 1963581); also: nearly all actives have a fitted effect of over 45% in size
In short: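 Following 5 h attachment, HCT-116 p53RE-bla cells took up compound for 16 h at 37 C; the reporter was read with B/G FRET substrate (2 h RT), and viability then via CellTiter-Glo ATP luminescence.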

[10] = p53 small molecule agonists, cell-based qHTS assay (AID 1963582; active = well fitted activation curve with a large enough effect in the signal ratio in the repeat runs, not every such curve was filed as active; the % refers to the signal ratio)
In short: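 In this cell-based concentration-response screen, a p53 response element drives beta-lactamase; cells received DMSO-borne compounds after 5 h culture and were incubated a further 16 h before FRET substrate development.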

[11] = biological target: 5-hydroxytryptamine receptor 2A (Homo sapiens) (UniProt P28223); assay: 5-hydroxytryptamine receptor 2A (HTR2A) small molecule antagonists, cell-based qHTS assay (AID 1963586); also: nearly all actives have a fitted effect of over 45% in size
5-hydroxytryptamine receptor 2A (Homo sapiens), sequence (P28223 whole entry, looked up): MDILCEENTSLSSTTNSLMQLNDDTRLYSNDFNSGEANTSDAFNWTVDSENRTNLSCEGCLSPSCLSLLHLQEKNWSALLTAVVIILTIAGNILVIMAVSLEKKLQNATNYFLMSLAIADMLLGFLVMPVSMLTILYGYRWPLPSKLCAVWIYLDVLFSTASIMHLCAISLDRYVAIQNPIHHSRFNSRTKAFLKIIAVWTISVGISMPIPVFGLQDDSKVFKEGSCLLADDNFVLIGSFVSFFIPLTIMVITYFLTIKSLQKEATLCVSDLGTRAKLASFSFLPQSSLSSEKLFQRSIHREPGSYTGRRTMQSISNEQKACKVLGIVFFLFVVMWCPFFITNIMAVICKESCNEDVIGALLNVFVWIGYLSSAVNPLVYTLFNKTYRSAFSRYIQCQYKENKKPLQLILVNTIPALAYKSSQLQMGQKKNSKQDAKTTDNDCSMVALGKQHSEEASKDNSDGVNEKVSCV
In short: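 Antagonist-mode intracellular calcium assay: DOI (4 nM) added after 5 min compound pre-incubation at room temperature to dye-loaded HTR2A-CHO cells. Fluorescence followed for 3 min, sampled every second.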

[12] = biological target: 5-hydroxytryptamine receptor 2A (Homo sapiens) (UniProt P28223); assay: 5-hydroxytryptamine receptor 2A (HTR2A) small molecule agonists, cell-based qHTS assay (AID 1963587); also: nearly all actives have a fitted effect of over 30% in size
In short: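 HTR2A-CHO cells, plated 18 h at 37 C/5% CO2, dye-loaded 1 h at 37 C; compounds in DMSO added by pin tool (agonist mode). Intracellular calcium flux read as kinetic fluorescence on FDSS over 2 min at 1 s intervals.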

[13] = biological target: Muscarinic acetylcholine receptor M1 (Homo sapiens) (UniProt P11229); assay: Cholinergic receptor muscarinic 1 (CHRM1) small molecule antagonists, cell-based qHTS assay (AID 1963588); also: nearly all actives have a fitted effect of over 40% in size
Muscarinic acetylcholine receptor M1 (Homo sapiens), sequence (P11229 whole entry, looked up): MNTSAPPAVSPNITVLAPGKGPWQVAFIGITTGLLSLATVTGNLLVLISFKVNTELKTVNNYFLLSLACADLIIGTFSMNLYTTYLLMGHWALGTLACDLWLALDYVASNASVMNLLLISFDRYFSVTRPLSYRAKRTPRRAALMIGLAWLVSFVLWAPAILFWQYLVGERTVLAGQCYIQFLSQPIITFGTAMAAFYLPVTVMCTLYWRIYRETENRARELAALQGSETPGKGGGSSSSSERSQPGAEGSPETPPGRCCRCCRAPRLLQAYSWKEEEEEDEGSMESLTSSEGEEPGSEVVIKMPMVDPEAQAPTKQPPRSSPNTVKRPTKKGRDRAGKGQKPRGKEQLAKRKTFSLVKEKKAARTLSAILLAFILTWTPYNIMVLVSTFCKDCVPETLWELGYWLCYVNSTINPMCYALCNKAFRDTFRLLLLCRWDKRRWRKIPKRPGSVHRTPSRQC
In short: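 CHRM1-CHO calcium-flux assay, antagonist mode. Cells were seeded 18 h, dye-loaded 1 h at 37 C and given compound for 5 min at RT, then acetylcholine was added at 50nM. FDSS fluorescence was read 3 min; 15 concentrations, three runs.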

[14] = biological target: Muscarinic acetylcholine receptor M1 (Homo sapiens) (UniProt P11229); assay: Cholinergic receptor muscarinic 1 (CHRM1) small molecule agonists, cell-based qHTS assay (AID 1963589); also: nearly all actives have a fitted effect of over 35% in size
In short: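 Measures agonist-induced intracellular calcium rise. Stable human CHRM1 CHO line, 1 h dye load at 37 C, compounds from DMSO, kinetic fluorescence read.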

[15] = cAMP Responsive Elements (CRE) small molecule agonists, cell-based qHTS assay (AID 1963590)
In short: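 A CRE-responsive beta-lactamase reporter in HEK 293T cells was used. Treatment ran 3 h at 37 C; detection used LiveBLAzer B/G FRET substrate for 2 h at room temperature.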

[16] = cAMP Responsive Elements (CRE) small molecule antagonists, cell-based qHTS assay (AID 1963591; active = well fitted inhibition curve with a large enough effect in the signal ratio in the repeat runs, not every such curve was filed as active; the % refers to the signal ratio)
In short: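 HEK293T cells carrying a CRE-driven beta-lactamase reporter receive compound and NKH477 (0.25 uM final) for 3 h. Fluorescence from LiveBLAzer B/G FRET substrate is read after 2 h at room temperature.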

[17] = biological target: Beta-2 adrenergic receptor (Homo sapiens) (UniProt P07550); assay: Adrenergic beta2 receptor (ADRB2) small molecule antagonists, cell-based qHTS assay (AID 1963592); also: series mostly up to about 92 µM; nearly all actives have a fitted effect of over 50% in size
Beta-2 adrenergic receptor (Homo sapiens), sequence (P07550 whole entry, looked up): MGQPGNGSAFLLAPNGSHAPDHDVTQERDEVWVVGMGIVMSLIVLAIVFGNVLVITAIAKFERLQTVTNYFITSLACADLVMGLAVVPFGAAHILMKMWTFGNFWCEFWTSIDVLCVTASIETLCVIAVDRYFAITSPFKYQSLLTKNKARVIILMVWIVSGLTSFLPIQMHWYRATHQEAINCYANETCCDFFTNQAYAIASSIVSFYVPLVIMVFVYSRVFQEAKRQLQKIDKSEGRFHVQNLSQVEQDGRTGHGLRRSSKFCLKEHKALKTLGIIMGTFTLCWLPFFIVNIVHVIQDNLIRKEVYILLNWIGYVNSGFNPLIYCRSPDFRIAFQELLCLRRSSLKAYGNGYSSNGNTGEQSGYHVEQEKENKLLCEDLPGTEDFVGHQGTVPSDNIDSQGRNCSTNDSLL
In short: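 Cells (CHO, stable ADRB2 overexpression) incubated 18-20hr at 37C; compounds added from DMSO; agonist mix (1nM isoproterenol, 100uM IBMX, 25uM Ro-20-1724) added; 0.5hr RT; d2-cAMP and anti-cAMP-cryptate added; 1hr RT; 665/615 nm read.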

[18] = biological target: D(2) dopamine receptor (Homo sapiens) (UniProt P14416); assay: Dopamine D2 receptor (DRD2) small molecule agonists, cell-based qHTS assay (AID 1963594); also: nearly all actives have a fitted effect of over 35% in size
D(2) dopamine receptor (Homo sapiens), sequence (P14416 whole entry, looked up): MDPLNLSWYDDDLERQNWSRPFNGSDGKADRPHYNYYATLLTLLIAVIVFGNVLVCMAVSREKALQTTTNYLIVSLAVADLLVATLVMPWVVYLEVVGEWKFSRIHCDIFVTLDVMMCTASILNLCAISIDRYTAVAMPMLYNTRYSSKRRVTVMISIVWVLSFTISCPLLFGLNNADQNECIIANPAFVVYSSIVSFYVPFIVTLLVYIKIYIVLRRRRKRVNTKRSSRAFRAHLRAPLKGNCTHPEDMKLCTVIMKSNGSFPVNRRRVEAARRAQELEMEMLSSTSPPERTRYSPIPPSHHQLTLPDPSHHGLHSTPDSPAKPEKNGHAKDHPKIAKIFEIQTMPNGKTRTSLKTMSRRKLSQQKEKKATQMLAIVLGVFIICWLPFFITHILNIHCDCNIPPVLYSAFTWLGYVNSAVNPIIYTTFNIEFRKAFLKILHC
In short: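 HEK293 cells stably expressing DRD2 were cultured 24 h at 37 C, then given Ro20-1724 (0.1 mM final) and compounds for 10 min at room temperature. NKH477 (200nM) was then added for 30 min. cAMP was read by HTRF.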

[19] = biological target: D(2) dopamine receptor (Homo sapiens) (UniProt P14416); assay: Dopamine D2 receptor (DRD2) small molecule antagonists, cell-based qHTS assay (AID 1963595; active = well fitted inhibition curve with a large enough effect in the signal ratio in the repeat runs, with a control signal flat; the % refers to the signal ratio)
In short: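 HEK293 cells stably expressing DRD2 were preincubated with 0.1 mM Ro20-1724, then with compound for 10 min at room temperature. Cells were stimulated with 200 nM NKH477 plus 12 nM quinpirole for 30 min, and cAMP was read by HTRF.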

[20] = G protein-coupled receptor (GPCR) small molecule agonists, calcium flux assay: HEK293 wild type cell line counter screen (AID 1920065)
In short: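 Calcium-sensitive dye, loaded 1 h at 37 C into cells cultured 18 h, reports compound-evoked calcium release as fluorescence (Ex/Em 480/540), measured over 3 min. Agonist mode; 15-point titrations, triplicate.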

Measured: Potency

CCCCCC#CC(=O)OC
not listed: [20]
inactive: all other assays above

CCS(=O)(=O)CCn1c([N+](=O)[O-])cnc1C
not listed: [5] | [6] | [7] | [11] | [12] | [13] | [14] | [17]
inactive: all other assays above

O=C(O)P(=O)(O)O
not listed: [5] | [8] | [11] | [12] | [13] | [14]
inactive: all other assays above

CCCCN(CCCC)C(C(N)=O)c1ccc(OC)cc1 (stereo not drawn)
not listed: [20]
inactive: all other assays above

O=C(O)c1cc(N=Nc2ccc([N+](=O)[O-])cc2)ccc1O
active: [1] 26.8 µM
not listed: [5] | [9] | [10] | [14] | [15] | [16] | [17]
inactive: all other assays above

Cc1nccn1CC1CCc2c(c3ccccc3n2C)C1=O (stereo not drawn)
not listed: [11] | [12] | [13] | [14] | [16] | [19] | [20]
inactive: all other assays above

Cc1cn([C@@H]2O[C@H](CO)[C@@H](O)[C@@H]2F)c(=O)[nH]c1=O
not listed: [11] | [20]
inactive: all other assays above

O=C1O[C@@H]2[C@@H](O)[C@H](O)O[C@@H]2[C@H]1O
not listed: [14] | [18] | [20]
inactive: all other assays above

O=C1C(CCS(=O)c2ccccc2)C(=O)N(c2ccccc2)N1c1ccccc1 (stereo not drawn)
not listed: [11] | [12] | [13] | [14] | [20]
inactive: all other assays above

NS(=O)(=O)Cc1noc2ccccc12
not listed: [11] | [13] | [18] | [20]
inactive: all other assays above

CCO[Si](C)(CCCOCC1CO1)OCC (stereo not drawn)
not listed: [14] | [15] | [16] | [20]
inactive: all other assays above

O=C(O)C(O)[C@H](O)[C@@H](O)[C@H](O)[C@H](O)CO (stereo partly drawn)
not listed: [11] | [20]
inactive: all other assays above

CC(Oc1cc(Cl)ccc1Cl)C(=O)O (stereo not drawn)
not listed: [13] | [15] | [16] | [20]
inactive: all other assays above

COc1cc2[nH]c(=O)[nH]c(=O)c2cc1OC
not listed: [15] | [18] | [20]
inactive: all other assays above

— PubChem BioAssay (Tox21)
